Experimental data as given in PubChem BioAssay (NCI).
The panel holds about 83,000 compounds, 20% with a hit somewhere; the sample as a whole holds those more often.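 Compound tested at a single concentration for 48 hours in 96-well plates; a percent growth value below 10 was scored as active.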 A number with no mark means an inactive call. Active and inactive are the calls of the source.

What was measured:
Assay in all cases: NCI-60 one-dose screen, 48 h (100 = growth as untreated, 0 = no growth, -100 = all killed)
Conditions in all cases: 10 µM unless noted
SR leukemia = tested on: SR leukemia
RPMI-8226 leukemia = tested on: RPMI-8226 leukemia
OVCAR-8 ovarian = tested on: OVCAR-8 ovarian
OVCAR-5 ovarian = tested on: OVCAR-5 ovarian
OVCAR-4 ovarian = tested on: OVCAR-4 ovarian
SK-OV-3 ovarian = tested on: SK-OV-3 ovarian
IGROV1 ovarian = tested on: IGROV1 ovarian
OVCAR-3 ovarian = tested on: OVCAR-3 ovarian
HS 578T breast = tested on: HS 578T breast
NCI/ADR-RES ovarian = tested on: NCI/ADR-RES ovarian

| SMILES | growth (SR leukemia) | growth (RPMI-8226 leukemia) | growth (OVCAR-8 ovarian) | growth (OVCAR-5 ovarian) | growth (OVCAR-4 ovarian) | growth (SK-OV-3 ovarian) | growth (IGROV1 ovarian) | growth (OVCAR-3 ovarian) | growth (HS 578T breast) | growth (NCI/ADR-RES ovarian) |
| --- | --- | --- | --- | --- | --- | --- | --- | --- | --- | --- |
| O=C1c2cc3c(cc2-c2c1c1ccc(Cl)cc1c(=O)n2C[C@H](O)[C@@H](O)[C@H](O)CO)OCO3 | 0.866% (active) | 0.957% (active) | 1.03% (active) | -2.44% (active) | 18.6% | -23.1% (active) | 9.99% (active) | -10.4% (active) | 11.3% | 7.03% (active) |
| C=C(C)[C@@H]1CC[C@]2(C)[C@H](CC=C3[C@@H]4CC(C)(C)CC[C@]4(C(=O)OC)CC[C@]32C)[C@@]1(C)CC/C(N)=N/O | 0.151% (active) | 34.9% | 38.4% | 90.4% | 36.4% | 68% | 80.2% | 67.2% | 72.4% | -24.5% (active) |
| CC(=O)N1N=C(c2ccc(C)cc2)CC1c1ccc(Oc2ccc(Br)cc2)cc1 (stereo not given) | 93.9% | 74.8% | 85.2% | 88.9% | 74.6% | 62.1% | 66.7% | 88.3% | 87.4% | 73.1% |
| Cn1cc(-c2csc(-c3cn(CCN)c4ccccc34)n2)c2cccnc21 | -16.9% (active) | 51.1% | 40.8% | 74.9% | 51.8% | 63.8% | 39.9% | 45.5% | 67.6% | 44.1% |
| CC1(C)c2ccccc2C(=O)C1(Br)Cc1ccccc1 (stereo not given) | 53.5% | 46.8% | 93% | 73.7% | 63.6% | 110% | 92.5% | 65.4% | 84.1% | 72.8% |
| CC(C)c1cc(C(=O)O)c(O)c(C(C)C)c1.CC(C)c1cc(C(=O)O)c(O)c(C(C)C)c1.[Mn] | 93.5% | 98% | 101% | 116% | 96.3% | 110% | 114% | 96.9% | 107% | 118% |
| O=C(NO)c1ccc(Cn2c(=O)n(CCc3ccc(O)cc3)c(=O)c3ccccc32)cc1 | 16.5% | 31.6% | 36.2% | 86% | 56.4% | 86.7% | 74.9% | 18.9% | 58.8% | 92.8% |
| C=C(C)[C@@H]1CC[C@]2(CN)CC[C@]3(C)[C@H](CC[C@@H]4[C@@]5(C)CCC(=O)NC(C)(C)[C@@H]5CC[C@]43C)[C@@H]12 | -27.1% (active) | 37.9% | 66.5% | 97.8% | 70.7% | 92% | 70.3% | 88% | 84.1% | 70% |
| COc1cc(/C=N/NC(=S)NNC(=S)NC2CCCCC2)cc(OC)c1OC | 96.9% | 70.1% | 97.8% | 106% | 86.3% | 110% | 89.9% | 103% | 106% | 97.5% |
| COc1cc(/C=C/c2cc(/C=C/c3ccc(O)c(OC)c3)n(-c3ccccc3)c(=O)n2)ccc1O | 30.7% | 50.7% | 79.1% | 113% | 61.3% | 90.7% | 87% | 72.3% | 69.6% | 97.7% |
| N#C/C(=C\c1ccc(-c2ccc(Br)cc2)o1)c1nc(-c2ccco2)cs1 | 95.6% | 61.4% | 99.8% | 63.4% | -6.53% (active) | 91% | 60.9% | 106% | 100% | 99.8% |
| NCCn1cc(-c2nc(-c3c[nH]c4ncccc34)cs2)c2cc(Br)ccc21 | 15.2% | 43.3% | 91.6% | 89.4% | 54.7% | 90.8% | 43.6% | 82.4% | 83.1% | 90% |
| COc1ccc(-c2cc(-c3cccs3)n(N=O)c(=O)c2C#N)cc1 | 114% | 88.4% | 97.4% | 94.4% | 100% | 105% | 100% | 123% | 101% | 102% |
| CNC(=O)c1cc(Oc2ccc3nc(NC(=O)Nc4ccc(Cl)cc4)sc3c2)ccn1 | 42.7% | 81.7% | 57.2% | 92.3% | 13% | 82% | 83.6% | 48.8% | 30.1% | 83.6% |
| CN1CCN(c2nc(-c3csc(-c4cccs4)n3)cc3ccccc23)CC1 | 2.45% (active) | 13.3% | 75.6% | 87.7% | 57.9% | 90.8% | 23.1% | 39.9% | 71.3% | 70.8% |
| Nc1nc(N)c2nc3c(nc2n1)CCCCCCCCCC3 | 32.2% | 85.6% | 39.9% | 69.4% | 61.9% | 78.9% | 37.1% | 81.9% | 72.6% | 52.9% |
| Cc1ccsc1-c1ccc2c(c1)COC2(CCCN(C)C)c1ccc(F)cc1 (stereo not given) | -4.74% (active) | 19% | 71.9% | 72.1% | 54.4% | 79.1% | 26.6% | 67.2% | 49% | 72.4% |
| CCN1CCN(C(=O)[C@]23CCC(C)(C)C[C@@H]2C2=CC[C@@H]4[C@@]5(C)C/C(=C/c6cccnc6)C(=O)C(C)(C)[C@@H]5CC[C@@]4(C)[C@]2(C)CC3)CC1 | 4.78% (active) | 5.88% (active) | 27.1% | 83.8% | 7.28% (active) | 56% | 51.6% | 28.6% | 54.6% | 8.32% (active) |
| C#CCn1c2c(c3ccccc31)C[C@]1(C)[C@H]3CC[C@@H]4[C@@H]5C(=CCC[C@H]5C(=C)C)CC[C@@]4(C)[C@]3(C)CC[C@H]1C2(C)C | 82.7% | 106% | 105% | 101% | 100% | 108% | 98.4% | 108% | 93.8% | 106% |
| CC1(C)C(=O)/C(=C\c2cccnc2)C[C@]2(C)[C@H]3CC[C@@H]4[C@@H](C(=O)/C=C/c5ccncc5)CC[C@@]4(C)[C@]3(C)CC[C@@H]12 | 5.46% (active) | -7.22% (active) | 19.5% | 18.1% | 18.9% | 64.2% | -28.1% (active) | -48.6% (active) | 31.7% | -0.549% (active) |
| OCC12CCCC(CO)(COC1)C2O (stereo not given) | 116% | 103% | 109% | 106% | 104% | 102% | 116% | 117% | 115% | 97.3% |
| Cn1cc(-c2csc(-c3cn(CCCN4CCCCC4)c4ccc(Br)cc34)n2)c2cccnc21 | -48.9% (active) | -35.3% (active) | -16.4% (active) | 30.8% | 32.3% | 75.2% | -20.1% (active) | -75.6% (active) | 60.8% | 19.9% |
| O=C1C(=O)N(CCCCn2cc(-c3ccccc3)nn2)c2ccccc21 | 108% | 95.6% | 103% | 102% | 106% | 111% | 101% | 111% | 99.1% | 104% |
| COc1cnc2c(c1)C(=O)c1c-2n(CCCNCCN2CCOCC2)c(=O)c2cc([N+](=O)[O-])ccc12 | -0.128% (active) | -14.5% (active) | 2.29% (active) | 15.3% | -13.5% (active) | -12.9% (active) | 15.6% | -25.9% (active) | 26.7% | 7.12% (active) |
| Cc1[c-]onc1C.Cc1[c-]onc1C.[Ag].[Ag].[NH-]S(=O)(=O)c1ccc(N=Nc2cc(N=Nc3ccc(S([NH-])(=O)=O)cc3)c3c(NC(=O)C(Cl)Cl)cccc3c2OC(=O)C(Cl)Cl)cc1 | 81.4% | 80.4% | 69.1% | 125% | 93.9% | 111% | 73% | 59.7% | 85.2% | 96.9% |
